# In PubChem BioAssay (NCATS):
# Values joined by “and” are separate entries in the source; they are usually repeats but may differ in a detail not shown here. Equal values may be shown once. Records with an inconclusive call do not appear. A call without a number means that no potency is given here. Active and inactive are the calls of the source. Unless noted, calls follow the shape of the dose curve; as a rule, active = well fitted curve in the direction sought with a large enough effect; inconclusive = small, poorly fitted or top-dose-only effect, or another doubt; inactive = no such curve, though single readings can be large; an effect the other way counts as inactive or inconclusive. Numbered stars: 1 amine (or outer) side, 2 acyl side, 3 side chain; on linkers, the order of the positions; unused ones are H or OH. Bridge positions count the residues as written; N and C are the ends. Square brackets hold non-standard residues; d marks the D form. Peptide text beside a SMILES is read from it. I, II: the chains in the order shown. Actinocin(9to1) = Cc1c2oc3c(C)ccc(C(=O)[*:1])c3nc-2c(C(=O)[*:2])c(N)c1=O; NMeV = CN[C@H](C(=O)O)C(C)C; Sar = CNCC(=O)O
# How the values were obtained:
# [1] = Cell Viability - LYMP1-002 - Assay at 24 hr (AID 993); also: potency is read from the fitted curve at half-maximal effect
# Outline: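 Human lymphoblastoid LYMP1-002 cells (2500/well) treated 24 h at 37 °C; viability as intracellular ATP by CellTiter-Glo luminescence. Tetraoctylammonium bromide as positive control; AC50 from Hill-equation fits of qHTS concentration-response.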
# [2] = Cell Viability - LYMP1-002 - Assay at 40 hr (AID 994); also: nearly all actives have a fitted effect of over 60% in size; also: potency is read from the fitted curve at half-maximal effect
# Outline: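 LYMP1-002 human lymphoblastoid cells (2500/well, complete medium) were treated with compounds for 40 hr at 37 C. Intracellular ATP was measured by CellTiter-Glo luminescence, and AC50 values came from Hill-equation fits of concentration-response data; tetraoctylammonium bromide was the positive control.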
# [3] = qHTS Assay for Identification of Small Molecule Inducers of Hypoxia Response (AID 2120; active = well fitted curve in the direction sought with a large enough effect in the signal ratio, with a control signal flat, not every such curve was filed as active; the % refers to the signal ratio)
# Outline: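 HRE-bla ME-180 cells in Opti-MEM with 0.5% dialyzed FBS, pre-plated 4-5 h, then compound titration for 17 h at 37 degrees Celsius. CCF4 loaded 2.5 h at room temperature; 460/530 nm ratio gave %Activity and AC50 for induction.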
# [4] = Cell Viability - LYMP2-024 (AID 988); also: nearly all actives have a fitted effect of over 60% in size; also: potency is read from the fitted curve at half-maximal effect
# Outline: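 Human lymphoblastoid LYMP2-024 cells (2500/well) rested 5 hr, then treated with compound for 24 hr at 37 C in complete medium. Viability was measured as intracellular ATP by CellTiter-Glo luminescence. AC50 values came from Hill-equation fits.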
# [5] = Cell Viability - LYMP2-026 (AID 989); also: nearly all actives have a fitted effect of over 50% in size; also: potency is read from the fitted curve at half-maximal effect
# Outline: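 Human lymphoblastoid LYMP2-026 cells, 2500/well, exposed to compound 24 h at 37 C in complete medium. Viability as intracellular ATP by CellTiter-Glo luminescence; AC50 from Hill fits of qHTS concentration-response.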
# [6] = qHTS Assay for Lipid Storage Modulators (AID 1519; calls by dose curve); details: Drosophila S3 cells, BODIPY lipid droplet/cell ratio, laser cytometry, cells loaded with oleic acid
# Outline: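 Cells seeded at 5,000 per well were treated with compounds over a concentration series and loaded with oleic acid (400 uM, as added). Lipid droplet fluorescence (488 nm excitation, 500-530 nm channel) was read by laser-scanning cytometry and normalized to 20 uM Triacsin C.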
# [7] = molecular target: DNA repair nuclease/redox regulator APEX1 (Homo sapiens) (UniProt P27695); assay: qHTS Validation Assay for Inhibitors of the Human Apurinic/apyrimidinic Endonuclease 1 (APE1) (AID 1705;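 also: TAMRA fluorescence gain over two minutes as APE1 cuts a quenched THF abasic duplex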)
# DNA repair nuclease/redox regulator APEX1 (Homo sapiens), sequence (P27695 whole entry, looked up): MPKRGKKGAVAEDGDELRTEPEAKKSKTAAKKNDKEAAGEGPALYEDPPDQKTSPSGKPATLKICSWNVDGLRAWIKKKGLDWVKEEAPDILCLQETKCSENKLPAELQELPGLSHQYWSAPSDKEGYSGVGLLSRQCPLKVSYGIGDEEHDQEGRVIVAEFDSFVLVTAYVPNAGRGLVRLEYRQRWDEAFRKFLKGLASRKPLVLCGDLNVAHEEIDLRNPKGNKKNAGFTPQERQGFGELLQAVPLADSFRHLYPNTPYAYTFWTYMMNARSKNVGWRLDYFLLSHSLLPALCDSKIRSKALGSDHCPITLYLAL
# Outline: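 Endonuclease activity of human APE1 is followed as dequenching when the enzyme incises a tetrahydrofuran abasic site in a short duplex labelled 5'-TAMRA/3'-BHQ-2 (50 nM final), after 15 min enzyme–compound preincubation at room temperature.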
# [8] = Counterscreen for APE1 Inhibitors: Fluorescent Dye Displacement Validation Assay (AID 1707)
# Outline: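 Compounds are scored by their ability to displace Thiazole Orange (250 nM) from a 50 nM TAMRA-tagged duplex bearing a tetrahydrofuran abasic site. Buffer is 50 mM Tris-HCl pH7.5, 50mM NaCl, 2 mM MgCl2, 0.01% Tween-20.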
# [9] = molecular target: Endonuclease 4 (Escherichia coli (strain K12)) (UniProt P0A6C1); assay: Counterscreen for APE1 Inhibitors: qHTS Validation Assay for Inhibitors of Endonuclease IV (AID 1708)
# Outline: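 Concentration-response counterscreen run identically to the APE1 assay: 15 min room-temperature preincubation of 2 nM enzyme with compound, reaction started with 50 nM quenched abasic DNA, progress taken from kinetic fluorescence.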
# [10] = qHTS for differential inhibitors of proliferation of Plasmodium falciparum line 7G8 (AID 1815);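 also: parasite growth measured after three days of incubation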; also: potency is read from the fitted curve at half-maximal effect
# [11] = qHTS for differential inhibitors of proliferation of Plasmodium falciparum line D10 (AID 1877);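 also: parasites grown with compound for 72 h before DNA staining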; also: potency is read from the fitted curve at half-maximal effect
# [12] = qHTS for differential inhibitors of proliferation of Plasmodium falciparum line HB3 (AID 1886); details: Potency: Plasmodium falciparum HB3 proliferation inhibition;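 also: parasites grown with compound for 72 h before SYBR Green readout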; also: potency is read from the fitted curve at half-maximal effect
# [13] = qHTS for differential inhibitors of proliferation of Plasmodium falciparum line GB4 (AID 1816); details: Potency: Plasmodium falciparum GB4 proliferation inhibition;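 also: parasite growth measured after 72 h incubation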; also: potency is read from the fitted curve at half-maximal effect
# [14] = qHTS for differential inhibitors of proliferation of Plasmodium falciparum line 3D7 (AID 1876); also: potency is read from the fitted curve at half-maximal effect
# [15] = qHTS for differential inhibitors of proliferation of Plasmodium falciparum line Dd2 (AID 1882); details: Potency: Plasmodium falciparum Dd2 proliferation inhibition; also: nearly all actives have a fitted effect of over 65% in size; also: potency is read from the fitted curve at half-maximal effect
# Outline: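 Dd2-infected erythrocytes (0.3% parasitemia, 2.5% hematocrit final) incubated with compound 72 h at 37 C, 5% CO2; lysed with saponin/Triton buffer containing SYBR Green I, incubated overnight in the dark, then read by fluorescence (485/535 nm). Normalized to 0.29 uM artemisinin and DMSO.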
# [16] = qHTS for differential inhibitors of proliferation of Plasmodium falciparum line W2 (AID 1883); details: Potency: Plasmodium falciparum W2 proliferation inhibition;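 also: parasites grown with compound for 72 h before lysis and staining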; also: potency is read from the fitted curve at half-maximal effect
# [17] = molecular target: Alpha-galactosidase A (Homo sapiens) (UniProt P06280); assay: Counterscreen for Glucocerebrosidase Inhibitors: qHTS Assay for Human alpha-Galactosidase at pH 4.5 (AID 992)
# Alpha-galactosidase A (Homo sapiens), sequence (P06280 whole entry, looked up): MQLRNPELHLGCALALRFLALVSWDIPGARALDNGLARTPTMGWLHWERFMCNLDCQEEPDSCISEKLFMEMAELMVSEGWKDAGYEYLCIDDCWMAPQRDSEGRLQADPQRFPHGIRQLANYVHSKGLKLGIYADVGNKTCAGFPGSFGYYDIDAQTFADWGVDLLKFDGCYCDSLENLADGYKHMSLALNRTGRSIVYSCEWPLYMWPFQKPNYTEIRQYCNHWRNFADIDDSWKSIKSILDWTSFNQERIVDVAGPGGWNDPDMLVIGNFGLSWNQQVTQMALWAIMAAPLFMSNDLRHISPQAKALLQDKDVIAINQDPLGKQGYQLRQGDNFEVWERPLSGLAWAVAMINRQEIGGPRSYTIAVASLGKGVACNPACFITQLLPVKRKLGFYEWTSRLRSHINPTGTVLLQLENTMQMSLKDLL
# Outline: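 Quantitative HTS: compounds tested from 0.7 nM up to 77 uM against 2 nM enzyme with 80 uM 4-MU alpha-D-galactopyranoside. The 20 min room-temperature reaction is stopped with 1M NaOH/1M glycine, pH 10.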
# [18] = molecular target: alpha-glucosidase (Oryza sativa, rice) (UniProt Q653V4); assay: Counterscreen for Glucocerebrosidase Inhibitors: qHTS Assay for Rice alpha-Glucosidase at pH 5.0 (AID 997)
# Outline: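 Rice alpha-glucosidase (4 nM final) with 400 uM 4-methylumbelliferyl-alpha-D-glucopyranoside in citrate buffer pH 5.0, 20 min at room temperature, stopped at pH 10; fluorescence 365/440 nm, compounds 0.7 nM–77 uM, AC50 from Hill fits.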
# [19] = qHTS Assay for Modulators of Human Peripheral Myelin Protein 22 (PMP22) Expression/Activity (AID 1967; active = well fitted curve in the direction sought with a large enough effect in the signal ratio; the % refers to the signal ratio)
# Outline: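 Quantitative HTS in a mouse Schwann cell line expressing dual click beetle luciferases: Pmp22 promoter (green) and control EF-alpha promoter (red). After 24h treatment, corrected green/red signal ratio gave %Activity relative to untreated cells.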
# [20] = measured here: cell count channel max response
# [21] = measured here: lipid channel max response
compound,measurement,setting,value
CC(=O)O[C@]1(C(C)=O)CC[C@H]2[C@@H]3C[C@H](C)C4=CC(=O)CC[C@]4(C)[C@H]3CC[C@@]21C,Potency,[1],inactive
same,Potency,[2],inactive
same,outcome,[3],inactive
O=C1OC(c2ccc(O)cc2)(c2ccc(O)cc2)c2ccccc21,Potency,[4],inactive
same,Potency,[5],inactive
same,Potency,[1],inactive
same,Potency,[2],inactive
CNCCC(Oc1ccccc1C)c1ccccc1 (stereo not given),"activity change, negative = inhibition",[6]; at 57.5 µM (top of the series),2.16% (inactive)
same,max response,[6]; [20],19.1%
same,max response,[6]; [21],23.2%
same,Potency,[7],inactive
same,outcome,[8],inactive
same,outcome,[9],inactive
same,Potency,[10],7940 nM (active)
same,Potency,[11],inactive
same,Potency,[12],inactive
CC(=O)Oc1ccc(C(c2ccc(OC(C)=O)cc2)c2ccccn2)cc1,Potency,[4],inactive
same,Potency,[5],inactive
same,Potency,[1],inactive
same,Potency,[2],inactive
same,"activity change, negative = inhibition",[6]; at 25.7 µM (top of the series),-1.79% (inactive)
same,max response,[6]; [20],-13.8%
same,max response,[6]; [21],-14.3%
same,outcome,[3],inactive
CC/C(=C(/CC)c1ccc(O)cc1)c1ccc(O)cc1,Potency,[4],inactive
same,Potency,[5],inactive
same,Potency,[1],inactive
same,Potency,[2],inactive
same,"activity change, negative = inhibition",[6]; at 57.5 µM (top of the series),9.04% (inactive)
same,max response,[6]; [20],9.58%
same,max response,[6]; [21],18.5%
Oc1ccc(Cl)cc1Sc1cc(Cl)ccc1O,Potency,[1],inactive
O=C(O)CCCCC(=O)O,Potency,[4],inactive
same,Potency,[5],inactive
same,Potency,[1],inactive
same,Potency,[2],inactive
same,outcome,[3],inactive
O=c1ccc2ccccc2o1,Potency,[4],inactive
same,Potency,[5],inactive
same,Potency,[1],inactive
same,Potency,[2],inactive
same,outcome,[3],inactive
COC1=CC(=O)C[C@@H](C)[C@]12Oc1c(Cl)c(OC)cc(OC)c1C2=O,Potency,[4],inactive
same,Potency,[5],inactive
same,Potency,[1],inactive
same,"activity change, negative = inhibition",[6]; at 57.5 µM (top of the series),14.1% (inactive)
same,max response,[6]; [20],4.54%
same,max response,[6]; [21],22.2%
same,outcome,[3],inactive
CCCCCCc1ccc(O)cc1O,Potency,[4],inactive
same,Potency,[5],inactive
same,Potency,[1],inactive
same,Potency,[2],inactive
same,outcome,[3],inactive
CN=C(NC#N)Nc1ccc(C2=NNC(=O)CC2C)cc1 (stereo not given),"activity change, negative = inhibition",[6]; at 57.5 µM (top of the series),2.25% (inactive)
same,max response,[6]; [20],14.7%
same,max response,[6]; [21],17.1%
same,Potency,[7],inactive
same,outcome,[8],inactive
same,outcome,[9],inactive
same,Potency,[13],inactive
same,Potency,[14],inactive
same,Potency,[11],inactive
same,Potency,[15],inactive
same,Potency,[16],inactive
same,Potency,[12],inactive
NC(=NCCCCCCN=C(N)/N=C(\N)Nc1ccc(Cl)cc1)/N=C(\N)Nc1ccc(Cl)cc1,Potency,[4],39800 nM (active)
same,Potency,[5],50100 nM (active)
same,Potency,[1],39800 nM (active)
same,Potency,[2],39800 nM (active)
CC(O)C(=O)O (stereo not given),Potency,[4],inactive
same,Potency,[5],inactive
same,Potency,[1],inactive
same,Potency,[2],inactive
same,outcome,[3],inactive
Oc1cc(O)c2c(c1)O[C@H](c1ccc(O)c(O)c1)[C@H](O)C2,outcome,[17],inactive
same,outcome,[18],inactive
same,"activity change, negative = inhibition",[6]; at 25.7 µM (top of the series),-1.15% (inactive) and 0.397% (inactive)
same,max response,[6]; [20],-2.18% and -16.1%
same,max response,[6]; [21],-4.1% and -15.5%
C=CCc1ccc(O)c(OC)c1,Potency,[4],inactive
same,Potency,[5],inactive
same,Potency,[1],inactive
same,Potency,[2],inactive
same,"activity change, negative = inhibition",[6]; at 57.5 µM (top of the series),13.1% (inactive) and 1.99% (inactive)
same,max response,[6]; [20],19.8% and 9.66%
same,max response,[6]; [21],40.9% and 11.8%
same,outcome,[3],inactive
Oc1c(Cl)cc(Cl)cc1Sc1cc(Cl)cc(Cl)c1O,Potency,[1],inactive
same,Potency,[2],50100 nM (active)
same,"activity change, negative = inhibition",[6]; at 57.5 µM (top of the series),0.0363% (inactive)
same,max response,[6]; [20],9.87%
same,max response,[6]; [21],13.2%
"Cc1c2oc3c(C)ccc(C(=O)N[C@@H]4C(=O)N[C@H](C(C)C)C(=O)N5CCC[C@H]5C(=O)N(C)CC(=O)N(C)[C@@H](C(C)C)C(=O)O[C@@H]4C)c3nc-2c(C(=O)N[C@@H]2C(=O)N[C@H](C(C)C)C(=O)N3CCC[C@H]3C(=O)N(C)CC(=O)N(C)[C@@H](C(C)C)C(=O)O[C@@H]2C)c(N)c1=O (I: T[dV]P[Sar][NMeV] / II: T[dV]P[Sar][NMeV]; ester I:1-I:C, II:1-II:C; linker I:N-II:N via Actinocin(9to1))",Potency,[4],4 nM (active)
same,Potency,[1],7.9 nM (active)
same,Potency,[2],3.2 nM (active)
COc1cc(NS(C)(=O)=O)ccc1Nc1c2ccccc2nc2ccccc12,outcome,[17],inactive
same,outcome,[18],inactive
same,"activity change, negative = inhibition",[6]; at 57.5 µM (top of the series),0.361% (inactive)
same,max response,[6]; [20],-18.5%
same,max response,[6]; [21],-18.7%
same,Potency,[10],1000 nM (active)
same,Potency,[13],891 nM (active)
same,Potency,[14],891 nM (active)
same,Potency,[11],1410 nM (active)
same,Potency,[15],2510 nM (active)
same,Potency,[16],1000 nM (active)
same,Potency,[12],1410 nM (active)
COc1cccc2c1C(=O)c1c(O)c3c(c(O)c1C2=O)C[C@@](O)(C(=O)CO)C[C@@H]3O[C@H]1C[C@H](N)[C@H](O)[C@H](C)O1,Potency,[4],199 nM (active)
same,Potency,[5],501 nM (active)
same,Potency,[1],1000 nM (active)
same,Potency,[2],794 nM (active)
O=C1CCC(c2ccc(-n3ccnc3)cc2)=NN1,outcome,[17],inactive
same,outcome,[18],inactive
same,Potency,[7],inactive
same,outcome,[8],inactive
same,outcome,[9],inactive
same,Potency,[10],inactive
same,Potency,[13],inactive
same,Potency,[14],inactive
same,Potency,[11],inactive
same,Potency,[15],inactive
same,Potency,[16],inactive
same,Potency,[12],inactive
same,outcome,[19],inactive
CC(C)(C)CC(C)(C)c1ccc(OCCOCC[N+](C)(C)Cc2ccccc2)cc1,Potency,[4],31600 nM (active)
same,Potency,[5],31600 nM (active)
same,Potency,[1],50100 nM (active)
same,Potency,[2],39800 nM (active)
CN1CCC[C@@H]1c1cccnc1,outcome,[17],inactive
same,outcome,[18],inactive
N[C@H](CO)C(=O)O,Potency,[7],inactive
same,outcome,[8],inactive
same,outcome,[9],inactive
same,Potency,[10],inactive
same,Potency,[13],inactive
same,Potency,[14],inactive
same,Potency,[11],inactive
same,Potency,[15],inactive
same,Potency,[16],inactive
